# Assay results taken from PubChem BioAssay (NCI).
# “And” between values parts separate entries of the source, which are not always exact repeats. Identical values can stand only once. The panel holds about 83,000 compounds, 20% with a hit somewhere; the sample as a whole holds those more often.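 The test compound was applied at a single concentration to cells in 96-well plates for 48 hours, and percent growth was recorded.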 A number with no mark means an inactive call. The source made the active and inactive calls.
# System: T-47D breast
# Experiment: NCI-60 one-dose screen, 48 h (100 = growth as untreated, 0 = no growth, -100 = all killed)
# Conditions: 10 µM
# Experimental: Growth inhibition of the T-47D human tumor cell line is measured as a screen for anti-cancer activity. Cells are grown in 96 well plates and exposed to the test compound for 48 hours. Compounds are tested at a single concentration, which is 10^-5 M for most compounds. The reported endpoint is percent growth (GI% or GIPRCNT), where numbers from 0 - 100% represent growth inhibition, and numbers from -100% - 0 represent cell death. For example, a value of 40 represents 60% growth inhibition. A value of 0 means no net growth occurred over the course of the experiment. A value of -40 indicates 40% of cells at the beginning of the experiment died by the end of the experiment. A value of -100 means all cells are dead at the end of the experiment.
# NCI-60 Human Tumor Cell Lines Screen was performed using the standard one-dose NCI protocol, which is described in more detail at https://dtp.cancer.gov/discovery_development/nci-60/default.htm.
# Compounds with GIPRCNT values below 10 were considered active. Activity score was based on GIPRCNT using the following formula: […]
# Score is 0 for GIPRCNT values of 100 or above, 50 for GIPRCNT values of 0, and 100 for GIPRCNT values of -100.
row,SMILES,growth
1,COc1ccc(-c2cscc2N)cc1,60%

# Same assay, conditions: 10 µM unless noted
row,SMILES,growth
1,CCCCCCCCCCCCCCNCc1ccccc1,72.9%
2,Cc1ccc(N=C=C(c2ccccc2)c2ccccc2)cc1,85.7%
3,CC(=O)C(=Cc1ccc(C=C(C(C)=O)C(C)=O)cc1)C(C)=O,29.1%
4,O=C(Nc1ccccc1)Oc1c(Cl)c(Cl)c(Cl)c(Cl)c1Cl,102% and 84.5%
5,NC(=S)N/N=C/c1ccc(Cl)s1,89.8%
6,CNc1ccc(N)cc1,119%
7,C[N+](C)=c1ccc2nc3c(cc(NCCCNc4cc5oc6cc(=[N+](C)C)ccc-6nc5c5ccccc45)c4ccccc43)oc-2c1,46.2%
8,O=C(/C=C\c1ccccc1)N1c2ccccc2CC1c1c[nH]c2ccccc12 (stereo not given),23.4%
9,O=C(/C=C/c1cccc(Cl)c1)c1ccccc1,96.8% and 88.3%
10,CCC(c1cccc(O)c1)C(CC)c1cccc(O)c1 (stereo not given),53.8%
11,O=C1C2=C(Nc3cc([N+](=O)[O-])ccc3N2)OC1c1c2ccccc2cc2ccccc12 (stereo not given),47.4%
12,O=C(Nc1ccccc1)c1cc(Cl)ccc1O,23.4%
13,C/C=C1\SC(=S)NC1=O,92.6%
14,CNc1ccc2c(c1)c1ccccc1n2C,91.3%
15,N[C@H](C(=O)O)[C@@H]1CC(Cl)=NO1,37.4% [20 µM]
16,O=C(/C=C/C=C/c1ccccc1)c1ccco1,67.5%
17,CC(=Nc1ccc(N(C)C)cc1)c1ccccc1,39.6%
18,Cn1c2c(c3ccccc31)CCN1C[C@@H]3CCCC[C@H]3C[C@@H]21,32.9%
19,CC(=O)Nc1cccc2cc(O)ccc12,97% and 103%

row,SMILES,growth
1,CCN1/C(=C\c2cc[n+](CC)c3ccccc23)C=Cc2ccccc21,2.9% (active)
2,Oc1c(Cl)cc(Cl)c2cccnc12,52.4% and 43.4%
3,O=C(O)C1C2CC3C(OC(=O)C31)C2Br (stereo not given),98.7% and 96%
4,O=C1N[C@H]2[C@H](CS[C@H]2CCCCC(=O)N(CCP(c2ccccc2)c2ccccc2)CCP(c2ccccc2)c2ccccc2)N1,74.8%
5,CN(C)c1ccc(C(=C2C=CC(=[N+](C)C)C=C2)c2ccc(N(C)C)cc2)cc1 (tested in a mixture with another compound),-92.4% (active)
6,Cc1ccc2nc(C[n+]3ccc4ccccc4c3)ccc2c1,32.2%
7,N#CSCC(=O)c1ccc(Cl)cc1,71.4%
8,Oc1c(Cl)c2ccccc2c2ccccc12,122%
9,CCC1OC(OC)C=CC1=O (stereo not given),95.1%
10,NC(N)=N/N=C/c1ccc([N+](=O)[O-])o1,96.7%
11,CCCCCCCCCCCCCCCCOP(=O)([O-])OCC[N+](C)(C)C,73%
12,CC1(C)CC([P+](c2ccccc2)(c2ccccc2)c2ccccc2)=NN1,6.55% (active)
13,NC1=CC(=O)c2ccccc2C1=O,98%
14,Cc1ccnc(NC(c2ccccc2)c2ccc3cccnc3c2O)c1 (stereo not given),54.7%
15,CC1OC2CC(=O)OC2C2=C1C(=O)c1c(O)cccc1C2=O (stereo not given),-30.1% (active)
16,C=CCOc1ccc(N=NC(C#N)C#N)cc1,-2.81% (active)
17,O=C1c2ccccc2C(=O)c2sc(Nc3cccc(Cl)c3)nc21,16%
18,CN(C)c1ccc(/C=N/N=C(\C#N)[S][Sn]([Cl])([c]2ccccc2)[c]2ccccc2)cc1,-65.8% (active)
19,CC(C)(C)CC(C)(C)c1ccc(OCCSC(=N)N)cc1,7.82% (active)

# Same assay, conditions: 100 µM
row,SMILES,growth
1,COc1ccc(-c2cscc2N)cc1,17.3%
